Data from PubChem BioAssay AID504720 (Sanford-Burnham Center for Chemical Genomics, 2011).
Hit rate of the full screen: of about 350,000 compounds, about 1,100 (0.31%) were called active. Many of the other results were omitted from the sample, so actives are more common in it than they were. A number with no mark means an inactive call. Cut-off read from the data, not from the text of the source: active = activation above about 50%; inactive = the rest.

The molecules below were run against Endoribonuclease toxin MazF (Escherichia coli (strain K12)) (UniProt P0AE70) (assay: activators of E. coli MazEF toxin-antitoxin RNase, primary screen, biochemical, fluorescence, uHTS (AID 504720)). Conditions: FAM/BHQ RNA-DNA oligo cleavage fluorescence, 5 h, at 20 µM, hits give high values.
Endoribonuclease toxin MazF (Escherichia coli (strain K12)), sequence (P0AE70 whole entry, looked up): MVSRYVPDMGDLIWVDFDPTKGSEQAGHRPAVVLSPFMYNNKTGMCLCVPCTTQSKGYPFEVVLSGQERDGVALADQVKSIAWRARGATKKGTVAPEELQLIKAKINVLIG

| SMILES | activation |
| --- | --- |
| O=C(COC(=O)c1ccc(F)cc1F)Nc1ncccn1 | -2.63% |
| O=C(NCCCNC(=O)NC1CCCCC1)NC1CCCCC1 | 6.46% |
| COCCNC(=S)N1CCN(C)CC1 | -2.39% |
| Cc1ccc(CN2C(=O)N/C(=C/c3cc(C)n(-c4ccccn4)c3C)C2=O)cc1 | -15.4% |
| CC(=O)NC(C)(C)C1CC=C(C)/C(=N\O)C1 (stereo unspecified) | 6.07% |
| COc1ccc(N2CCN(Cc3ccc(Br)s3)CC2)cc1 | -3.28% |
| COc1ccc(CN(C)C(=S)Nc2ccc(Cl)cc2Cl)cc1 | 7.07% |
| COc1cc(S(=O)(=O)N(Cc2cccs2)C2CC2)ccc1-n1cnnn1 | 7.76% |
| O=C(COC(=O)c1cccc(Cl)c1)NC(=O)NCc1ccccc1 | -3.25% |
| C=CCSc1nc(Cc2ccc(Cl)cc2)nc2ccccc12 | -10.7% |
| CCOc1ccc(N(CC(=O)NCCOc2ccccc2OC)S(=O)(=O)c2ccccc2)cc1 | -0.33% |
| COc1ccc(/C=C/c2c(-c3cccc(C)c3)oc3ccc(-c4ccc5c(c4)OCO5)cc23)cc1 | -7.77% |
| CCSc1ccccc1C(=O)NCc1ccc(OC)cc1 | 2.86% |
| O=C(O)C(c1ccccc1)N1C(=O)/C(=C\c2ccc(-c3cccc(Cl)c3)o2)SC1=S (stereo unspecified) | 199% (active) |
| CC(=O)Nc1ccc(C(=O)N(C2=NC(C)CS2)c2ccc(Cl)cc2)cc1 (stereo unspecified) | 2.92% |
| CCN(CC)S(=O)(=O)c1cc([N+](=O)[O-])ccc1NNC(=O)Nc1ccccc1 | 3.61% |
| CN(C)c1ccc(Nc2c3c4c(cccc4n(C)c2=O)C(=O)c2ccccc2-3)cc1 | 178% (active) |
| COc1cc(C(=O)NCc2nnc(SCC(=O)Nc3nc4ccc(C)cc4s3)o2)cc(OC)c1OC | 12.4% |
| Cc1cccc(-n2c(O)c(C=Nc3ccccc3N)c(=O)[nH]c2=O)c1 | 10.4% |

| SMILES | activation |
| --- | --- |
| C/C(=N\NC(=O)COc1c(C)cccc1C)c1cccs1 | -0.53% |
| CC(CCc1ccccc1)NCC(O)c1cccc([N+](=O)[O-])c1 (stereo unspecified) | 11.5% |
| Cc1ccn2c(=O)c(NC(=O)c3cccc4ccccc34)c(C)nc2c1 | 4.6% |
| CCCN=C1N(C)C[C@@H]2[C@@H]3C(=O)N(Cc4ccccc4)C(=O)[C@@H]3[C@](C)(C(=O)OC)N12 | 3.52% |
| COc1ccc(CCn2c(O)c(C=NC3CC3)c(=O)[nH]c2=O)cc1OC | 0.91% |
| CCN(CC)S(=O)(=O)c1cc([N+](=O)[O-])ccc1N=Nc1c(O)n(C)c2ccccc12 | 142% (active) |
| O=C(CN1CCOCC1)Nc1ccccc1 | 6.62% |
| CC(=O)OC1CCC2(C)C(=CCC3C4CC(=O)N(O)C(=O)C4(C)CCC32)C1 (stereo unspecified) | 1.13% |
| Cc1scc(C(=O)NNC(=S)NCC(C)C)c1C | 5.32% |
| CN(C(=O)CN1C(=O)NC(C)(CCc2ccccc2)C1=O)c1ccccc1 (stereo unspecified) | -1.8% |
| Cc1ccc(-c2nn(-c3ccccc3)cc2/C=C2\SC(=S)N(CCCCCC(=O)O)C2=O)o1 | 3200% (active) |
| C=CC[C@H](CC(=O)N(CCO)Cc1ccccc1)C(=O)N[C@@H](COC(=O)[C@@H](CC=C)Cc1ccc(F)cc1)Cc1ccccc1 | -7.46% |
| CC(=O)N1C(=O)/C(=C2\SC(=S)N(NC(=O)c3ccc(O)cc3)C2=O)c2ccccc21 | 4.76% |
| CNC(=O)c1c(NC(NC(=O)c2ccco2)C(=O)c2ccc(Cl)cc2)sc2c1CCCC2 (stereo unspecified) | -0.431% |
| CN(C)c1ccc(C2N(C)C(=O)c3ccccc3N2C)cc1 (stereo unspecified) | -0.422% |
| CN=C(c1ccccc1)c1c(C)cccc1C | 0.32% |
| CCOc1ccc(S(=O)(=O)Nc2cccc(C(=O)NCC3(N4CCCCC4)CCCCC3)c2)cc1 | -1.19% |
| O=C(COC(=O)CNC(=O)C1CCCCC1)NCc1ccccc1 | 0.98% |
| CC(=O)c1ccc(N2CCN(CC(=O)Nc3ccccc3N3CCOCC3)CC2)cc1 | 4.75% |

| SMILES | activation |
| --- | --- |
| Cc1c(Cl)cccc1NC(=S)N(Cc1ccccc1)Cc1cccnc1 | 13.1% |
| COc1cccc(/C=N/NC(=O)c2[nH]nc3c2CCc2ccccc2-3)c1O | 160% (active) |
| Cc1ccc(S(=O)(=O)N2CCN(C(=O)Cn3c(=O)cnc4ccccc43)CC2)c(C)c1 | 52.1% (active) |
| Cc1ccccc1OCc1nnc(SCC(=O)N2c3ccccc3Sc3ccc(Cl)cc32)o1 | -5.1% |
| Cc1nn2c3cc(N4CCOCC4)ccc3nc2c2ccccc12 | 31.7% |
| O=C(CN1C(=O)NC(Cc2ccccc2)(Cc2ccccc2)C1=O)NCC1CCCCC1 | 2.41% |
| CC(=O)Oc1cc2c(C(=O)NCCN3CCOCC3)c(C)oc2c2ccccc12 | -12.4% |
| COc1cc(N=Cc2c(O)c3ccccc3oc2=O)c(OC)cc1Cl | 221% (active) |
| O=C1NC(=O)N(c2ccc(F)cc2)C(=O)/C1=C/c1ccc2c(c1)CCCN2Cc1ccccc1 | 50.1% (active) |
| CCn1nc(C(=O)NNC(=O)C2CSC3(C)CCC(=O)N23)c2ccccc2c1=O (stereo unspecified) | 1.5% |
| CCCCN(CC(=O)Nc1cccc(S(=O)(=O)N2CCCC2)c1)Cc1nc2ccccc2c(=O)[nH]1 | -2.27% |
| CCC(C)(C)NC(=O)C(c1ccccn1)N(C(=O)c1csnn1)c1ccccc1 (stereo unspecified) | 5.61% |
| COC(=O)Cc1csc(/N=C/c2c(O)n(-c3cccc(C(F)(F)F)c3)c(=O)c3ccccc23)n1 | -24.2% |
| O=C1C2(Cl)C3(Cl)C4(Cl)C(Cl)(Cl)C5(Cl)C3(Cl)C1(Cl)C5(Cl)C24Cl (stereo unspecified) | 65.6% (active) |
| CCOC(=O)c1c(C)[nH]c(C)c1C(=O)COC(=O)/C=C/c1cccc([N+](=O)[O-])c1 | 3.22% |
| COc1ccc(Cn2c(O)c(/C=C3/C=CC=N3)c(=O)[nH]c2=O)cc1 | 79.2% (active) |
| Cc1ccc(S(=O)(=O)N2CCN(C(=O)COC(=O)c3c(C)cc(C)cc3C)CC2)c(C)c1 | 2.63% |
| COCCn1c(SCC(=O)Nc2ccc(F)cc2F)nc2c(c1=O)SCC2 | 7.1% |
